In the supplement of paper PMC6607015:
Counter-ions that a name gives are not always drawn.

Tests used:
Settings in all cases: compound concentration in added solution (µM; 5 µl added to 20 µl cells): 10; 18 h
[1] = test system: A431; assay: LBPA endosome anti-LBPA integrated intensity (sum per cell), Z-score; higher = more LBPA staining
In short: (§1)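 After 18 h on 5 µl of 10 µM compound solution in duplicate 384-well imaging plates, HeLa MZ or A431 cells, seeded at 3,500 per well in 20 µl, were fixed with 4% PFA. They were then labelled with 6C4 anti-LBPA antibody, filipin, propidium iodide and CellTracker green, and four 20× fields were recorded per well. Integrated LBPA or filipin intensity per cell, whole-cell or within LBPA endosomes, came from MetaXpress segmentation and was normalised to Z-scores in AcuityXpress.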

[2] = test system: HeLa MZ; assay: as above
In short: as §1

[3] = test system: A431; assay: whole-cell filipin (free cholesterol) integrated intensity, Z-score; higher = more cholesterol staining
In short: as §1

[4] = test system: HeLa MZ; assay: as above
In short: as §1

[5] = test system: A431; assay: filipin (cholesterol) integrated intensity within LBPA endosomes, Z-score; higher = more cholesterol in LBPA endosomes
In short: as §1

[6] = test system: HeLa MZ; assay: as above
In short: as §1

With `CC(=O)O[C@H]1C[C@@H]2CC[C@@H]3[C@H](CC[C@@]4(C)[C@H]3C[C@H]([N+]3(C)CCCCC3)[C@@H]4OC(C)=O)[C@@]2(C)C[C@@H]1N1CCCCC1` [Vecuronium bromide] the “LBPA endosome anti-LBPA integrated intensity (z-score)” value [1] was -0.413, the “LBPA endosome anti-LBPA integrated intensity (z-score)” value [2] was 0.00655 and the “whole-cell filipin (z-score)” value [3] was 0.0669. The “whole-cell filipin (z-score)” value [4] was -0.181, the “filipin (z-score)” value [5] was -0.445 and the “filipin (z-score)” value [6] was -0.215.
`Cc1nnc(SCC2=C(C(=O)O)N3C(=O)[C@@H](NC(=O)Cn4cnnn4)[C@H]3SC2)s1` [Cefazolin sodium salt] was tested, and the “LBPA endosome anti-LBPA integrated intensity (z-score)” value [1] was -0.481, the “LBPA endosome anti-LBPA integrated intensity (z-score)” value [2] was -0.611 and the “whole-cell filipin (z-score)” value [3] was -0.424. The “whole-cell filipin (z-score)” value [4] was -0.218, the “filipin (z-score)” value [5] was -0.384 and the “filipin (z-score)” value [6] was -0.417.
For `O=C(O)c1cn(-c2ccc(F)cc2)c2cc(N3CCNCC3)c(F)cc2c1=O` [Sarafloxacin], the “LBPA endosome anti-LBPA integrated intensity (z-score)” value [1] was -0.35, the “LBPA endosome anti-LBPA integrated intensity (z-score)” value [2] was -0.0848 and the “whole-cell filipin (z-score)” value [3] was 0.000583. The “whole-cell filipin (z-score)” value [4] was -0.426, the “filipin (z-score)” value [5] was -0.428 and the “filipin (z-score)” value [6] was -0.434.
In the case of `NC(Cc1cc(I)c(Oc2cc(I)c(O)c(I)c2)c(I)c1)C(=O)O` (stereo not given) [Thyroxine (L)], the “LBPA endosome anti-LBPA integrated intensity (z-score)” value [1] is reported as -0.687, the “LBPA endosome anti-LBPA integrated intensity (z-score)” value [2] is reported as -1.35 and the “whole-cell filipin (z-score)” value [3] is reported as -1.1. The “whole-cell filipin (z-score)” value [4] was -0.619, the “filipin (z-score)” value [5] was -0.586 and the “filipin (z-score)” value [6] was -0.6.
`CC(=O)CCCCn1c(=O)c2c(ncn2C)n(C)c1=O` [Pentoxifylline] was tested, and the “LBPA endosome anti-LBPA integrated intensity (z-score)” value [1] was -0.527, the “LBPA endosome anti-LBPA integrated intensity (z-score)” value [2] was -0.115 and the “whole-cell filipin (z-score)” value [3] was -0.786. For the same compound, the “whole-cell filipin (z-score)” value [4] was -0.278, the “filipin (z-score)” value [5] was -0.513 and the “filipin (z-score)” value [6] was -0.514.
`CN[C@@H]1[C@H](O)[C@H](NC)[C@H]2O[C@@]3(O)C(=O)C[C@@H](C)O[C@H]3O[C@@H]2[C@H]1O` [Spectinomycin dihydrochloride] was tested, and the “LBPA endosome anti-LBPA integrated intensity (z-score)” value [1] was -0.507, the “LBPA endosome anti-LBPA integrated intensity (z-score)” value [2] was -0.585 and the “whole-cell filipin (z-score)” value [3] was -0.388. The “whole-cell filipin (z-score)” value [4] was -0.158, the “filipin (z-score)” value [5] was -0.451 and the “filipin (z-score)” value [6] was -0.309.
With `CCCN(CCC)S(=O)(=O)c1ccc(C(=O)O)cc1` [Probenecid] the “LBPA endosome anti-LBPA integrated intensity (z-score)” value [1] was -0.546, the “LBPA endosome anti-LBPA integrated intensity (z-score)” value [2] was -0.569 and the “whole-cell filipin (z-score)” value [3] was -0.756. For the same compound, the “whole-cell filipin (z-score)” value [4] was -0.679, the “filipin (z-score)” value [5] was -0.526 and the “filipin (z-score)” value [6] was -0.61.
`CN(C)CCN1C(=O)c2ccccc2N(C)c2ccccc21` [Dibenzepine hydrochloride] was tested, and the “LBPA endosome anti-LBPA integrated intensity (z-score)” value [1] was -0.357, the “LBPA endosome anti-LBPA integrated intensity (z-score)” value [2] was 0.481 and the “whole-cell filipin (z-score)” value [3] was -0.676. For the same compound, the “whole-cell filipin (z-score)” value [4] was -0.7, the “filipin (z-score)” value [5] was -0.373 and the “filipin (z-score)” value [6] was 0.00611.
`CC(=O)Nc1ccc(O)cc1` [Acetaminophen] was tested, and the “LBPA endosome anti-LBPA integrated intensity (z-score)” value [1] was -0.388, the “LBPA endosome anti-LBPA integrated intensity (z-score)” value [2] was 0.0073 and the “whole-cell filipin (z-score)” value [3] was -0.156. For the same compound, the “whole-cell filipin (z-score)” value [4] was -0.518, the “filipin (z-score)” value [5] was -0.48 and the “filipin (z-score)” value [6] was -0.412.
With `CCC(=O)OCC(=O)[C@@]1(OC(=O)CC)[C@@H](C)C[C@H]2[C@@H]3CCC4=CC(=O)C=C[C@]4(C)[C@@]3(Cl)[C@@H](O)C[C@@]21C` [Beclomethasone dipropionate] the “LBPA endosome anti-LBPA integrated intensity (z-score)” value [1] was -0.15, the “LBPA endosome anti-LBPA integrated intensity (z-score)” value [2] was 0.711 and the “whole-cell filipin (z-score)” value [3] was 0.251. The “whole-cell filipin (z-score)” value [4] was -0.00746, the “filipin (z-score)” value [5] was -0.116 and the “filipin (z-score)” value [6] was 0.00681.
For `C[C@H]1C[C@@H]2[C@H]([C@@H](O)C[C@@]3(C)[C@H]2CC[C@]3(O)C(=O)CO)[C@@]2(C)C=CC(=O)C=C12` [Methylprednisolone, 6-alpha], the “LBPA endosome anti-LBPA integrated intensity (z-score)” value [1] was -0.113, the “LBPA endosome anti-LBPA integrated intensity (z-score)” value [2] was 0.0903 and the “whole-cell filipin (z-score)” value [3] was -0.236. For the same compound, the “whole-cell filipin (z-score)” value [4] was -0.329, the “filipin (z-score)” value [5] was -0.297 and the “filipin (z-score)” value [6] was -0.497.
`N=C(N)N1CCc2ccccc2C1` [Debrisoquin sulfate] was tested, and the “LBPA endosome anti-LBPA integrated intensity (z-score)” value [1] was -0.566, the “LBPA endosome anti-LBPA integrated intensity (z-score)” value [2] was -0.193 and the “whole-cell filipin (z-score)” value [3] was -0.719. The “whole-cell filipin (z-score)” value [4] was -0.695, the “filipin (z-score)” value [5] was -0.556 and the “filipin (z-score)” value [6] was -0.606.
For `CN(C)CCC=C1c2ccccc2CCc2ccccc21` [Amitryptiline hydrochloride], the “LBPA endosome anti-LBPA integrated intensity (z-score)” value [1] was 2.23, the “LBPA endosome anti-LBPA integrated intensity (z-score)” value [2] was 1.04 and the “whole-cell filipin (z-score)” value [3] was 1.41. For the same compound, the “whole-cell filipin (z-score)” value [4] was 0.0305, the “filipin (z-score)” value [5] was 2.47 and the “filipin (z-score)” value [6] was 1.81.
`Cc1ccc(C(=O)c2ccc(CC(=O)O)n2C)cc1` [Tolmetin sodium salt dihydrate] was tested, and the “LBPA endosome anti-LBPA integrated intensity (z-score)” value [1] was -0.35, the “LBPA endosome anti-LBPA integrated intensity (z-score)” value [2] was -0.0177 and the “whole-cell filipin (z-score)” value [3] was -0.301. The “whole-cell filipin (z-score)” value [4] was -0.429, the “filipin (z-score)” value [5] was -0.412 and the “filipin (z-score)” value [6] was -0.483.
In the case of `CN(C)CCC(c1ccc(Cl)cc1)c1ccccn1` (stereo not given) [Chlorpheniramine maleate], the “LBPA endosome anti-LBPA integrated intensity (z-score)” value [1] is reported as -0.653, the “LBPA endosome anti-LBPA integrated intensity (z-score)” value [2] is reported as 0.363 and the “whole-cell filipin (z-score)” value [3] is reported as -0.45. The “whole-cell filipin (z-score)” value [4] was -0.192, the “filipin (z-score)” value [5] was -0.443 and the “filipin (z-score)” value [6] was 0.105.
In the case of `CSc1ccc2c(c1)C(N1CCN(C)CC1)Cc1ccccc1S2` (stereo not given) [Methiothepin maleate], the “LBPA endosome anti-LBPA integrated intensity (z-score)” value [1] is reported as 3.25, the “LBPA endosome anti-LBPA integrated intensity (z-score)” value [2] is reported as 1.9 and the “whole-cell filipin (z-score)” value [3] is reported as 0.963. For the same compound, the “whole-cell filipin (z-score)” value [4] was 0.218, the “filipin (z-score)” value [5] was 3 and the “filipin (z-score)” value [6] was 2.66.
With `NNC(=O)c1ccncc1` [Isoniazid] the “LBPA endosome anti-LBPA integrated intensity (z-score)” value [1] was -0.56, the “LBPA endosome anti-LBPA integrated intensity (z-score)” value [2] was -1.34 and the “whole-cell filipin (z-score)” value [3] was -0.938. For the same compound, the “whole-cell filipin (z-score)” value [4] was -1.09, the “filipin (z-score)” value [5] was -0.477 and the “filipin (z-score)” value [6] was -0.667.
In the case of `C[C@]12CC[C@@H]3c4ccc(O)cc4CC[C@H]3[C@@H]1C[C@@H](O)[C@@H]2O` [Estriol], the “LBPA endosome anti-LBPA integrated intensity (z-score)” value [1] is reported as -0.219, the “LBPA endosome anti-LBPA integrated intensity (z-score)” value [2] is reported as 0.135 and the “whole-cell filipin (z-score)” value [3] is reported as -0.24. For the same compound, the “whole-cell filipin (z-score)” value [4] was -0.552, the “filipin (z-score)” value [5] was -0.367 and the “filipin (z-score)” value [6] was -0.397.
For `C=C1/C(=C\C=C2/CCC[C@]3(C)[C@@H]([C@H](C)/C=C/[C@@H](O)C4CC4)CC[C@@H]23)C[C@@H](O)C[C@@H]1O` [Calcipotriene], the “LBPA endosome anti-LBPA integrated intensity (z-score)” value [1] was 0.563, the “LBPA endosome anti-LBPA integrated intensity (z-score)” value [2] was 1.43 and the “whole-cell filipin (z-score)” value [3] was 0.734. For the same compound, the “whole-cell filipin (z-score)” value [4] was 0.316, the “filipin (z-score)” value [5] was 0.659 and the “filipin (z-score)” value [6] was 0.179.
With `CCCCNc1cc(C(=O)O)cc(S(N)(=O)=O)c1Oc1ccccc1` [Bumetanide] the “LBPA endosome anti-LBPA integrated intensity (z-score)” value [1] was -0.516, the “LBPA endosome anti-LBPA integrated intensity (z-score)” value [2] was -0.493 and the “whole-cell filipin (z-score)” value [3] was -0.507. The “whole-cell filipin (z-score)” value [4] was -0.553, the “filipin (z-score)” value [5] was -0.588 and the “filipin (z-score)” value [6] was -0.565.
`CC[C@@H]1C(=O)OC[C@@H]1Cc1cncn1C` [Pilocarpine nitrate] was tested, and the “LBPA endosome anti-LBPA integrated intensity (z-score)” value [1] was -0.402, the “LBPA endosome anti-LBPA integrated intensity (z-score)” value [2] was -0.0375 and the “whole-cell filipin (z-score)” value [3] was -0.715. For the same compound, the “whole-cell filipin (z-score)” value [4] was -0.63, the “filipin (z-score)” value [5] was -0.502 and the “filipin (z-score)” value [6] was -0.573.
With `N=C(N)NC(=O)c1nc(Cl)c(N)nc1N` [Amiloride hydrochloride dihydrate] the “LBPA endosome anti-LBPA integrated intensity (z-score)” value [1] was -0.438, the “LBPA endosome anti-LBPA integrated intensity (z-score)” value [2] was -0.561 and the “whole-cell filipin (z-score)” value [3] was -0.785. For the same compound, the “whole-cell filipin (z-score)” value [4] was -0.475, the “filipin (z-score)” value [5] was -0.486 and the “filipin (z-score)” value [6] was -0.551.
With `C=CCN1CCCC1CNC(=O)c1cc2nn[nH]c2cc1OC` (stereo not given) [Alizapride HCl] the “LBPA endosome anti-LBPA integrated intensity (z-score)” value [1] was -0.413, the “LBPA endosome anti-LBPA integrated intensity (z-score)” value [2] was 0.636 and the “whole-cell filipin (z-score)” value [3] was -0.622. The “whole-cell filipin (z-score)” value [4] was -0.69, the “filipin (z-score)” value [5] was -0.538 and the “filipin (z-score)” value [6] was -0.182.
In the case of `CC(=O)c1ccc(S(=O)(=O)NC(=O)NC2CCCCC2)cc1` [Acetohexamide], the “LBPA endosome anti-LBPA integrated intensity (z-score)” value [1] is reported as -0.506, the “LBPA endosome anti-LBPA integrated intensity (z-score)” value [2] is reported as -0.393 and the “whole-cell filipin (z-score)” value [3] is reported as -0.763. For the same compound, the “whole-cell filipin (z-score)” value [4] was -0.947, the “filipin (z-score)” value [5] was -0.604 and the “filipin (z-score)” value [6] was -0.673.
In the case of `CN(C)CCCN1c2ccccc2Sc2ccc(C(F)(F)F)cc21` [Triflupromazine hydrochloride], the “LBPA endosome anti-LBPA integrated intensity (z-score)” value [1] is reported as 3.06, the “LBPA endosome anti-LBPA integrated intensity (z-score)” value [2] is reported as 1.61 and the “whole-cell filipin (z-score)” value [3] is reported as 0.711. For the same compound, the “whole-cell filipin (z-score)” value [4] was 0.675, the “filipin (z-score)” value [5] was 2.23 and the “filipin (z-score)” value [6] was 2.87.
